The panel holds about 79,000 compounds, 15% with a hit somewhere; the sample as a whole holds those more often. Calls of active or inactive are those of the source. No stated cut-off is given here; in the data, active means growth inhibition above about 70%; inactive means the rest.
Tests used:
[1] = NCI Yeast Anticancer Drug Screen. Data for the rad52 strain (AID 147);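 further: 0% = growth of vehicle-treated control cultures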; details: S. cerevisiae rad52 mutant growth inhibition, stronger effect = higher value
In short: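 Genetically altered yeast (DNA damage repair defect) treated with compound; inhibition calculated relative to vehicle.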

[2] = NCI Yeast Anticancer Drug Screen. Data for the wt1 strain (AID 149);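 further: 0% = growth of vehicle-treated wt1 cultures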; details: S. cerevisiae wt1 strain (SPY 50644) growth inhibition, stronger effect = higher value
In short: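 Measured: growth of wt1 yeast under compound versus vehicle treatment, reported as inhibition.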

[3] = NCI Yeast Anticancer Drug Screen. Data for the mgt1 strain (AID 153); details: S. cerevisiae mgt1 mutant growth inhibition, stronger effect = higher value
In short: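 Read-out: yeast growth inhibition vs vehicle control. Strain mgt1, drawn from a panel altered in DNA damage repair or cell cycle control.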

[4] = NCI Yeast Anticancer Drug Screen. Data for the rad50 strain (AID 155);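 further: 0% = growth of vehicle-only cultures of the same strain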; details: S. cerevisiae rad50 strain growth inhibition, stronger effect = higher value
In short: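 Growth of the mutant yeast was measured after compound exposure and referenced to vehicle-treated cultures.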

[5] = NCI Yeast Anticancer Drug Screen. Data for the mec2-1 strain (AID 157); details: S. cerevisiae mec2-1 strain, stronger effect = higher value
In short: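 Cells of the genetically defined mec2-1 yeast strain are incubated with test compound. Inhibition of growth is calculated against vehicle-treated controls.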

[6] = NCI Yeast Anticancer Drug Screen. Data for the rad14 strain (AID 159);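 further: 0% = growth of vehicle-treated control cultures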; details: S. cerevisiae rad14 strain growth inhibition, stronger effect = higher value
In short: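 Here, inhibition of yeast growth was measured after compound exposure, using a strain with a genetic defect in DNA damage repair and vehicle-treated cultures as the reference.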

[7] = NCI Yeast Anticancer Drug Screen. Data for the sgs1 mgt1 strain (AID 161);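 further: 0% = growth of cultures given vehicle only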; details: S. cerevisiae sgs1 mgt1 strain, stronger effect = higher value
In short: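 Mutant yeast exposed to compound; growth scored against vehicle-only wells.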

[8] = NCI Yeast Anticancer Drug Screen. Data for the CLN2oe strain (AID 163);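 further: 0% = growth of vehicle-only control cultures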; details: S. cerevisiae CLN2oe strain, stronger effect = higher value
In short: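 Strain altered in cell-cycle control, incubated with compound; growth compared to solvent-treated controls.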

[9] = NCI Yeast Anticancer Drug Screen. Data for the cln2 rad14 strain (AID 165);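 further: 0% = growth equal to vehicle treated cultures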; details: S. cerevisiae cln2 rad14 strain, stronger effect = higher value
In short: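 The screen exposed genetically defined yeast (cln2 rad14) to test compounds and scored growth inhibition relative to vehicle-treated controls.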

[10] = NCI Yeast Anticancer Drug Screen. Data for the bub3 strain (AID 167); details: S. cerevisiae bub3 mutant strain, stronger effect = higher value
In short: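 Whole-cell yeast assay. The mutant strain was incubated with compounds, and growth inhibition was determined by comparison with vehicle-treated cells.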

[11] = NCI Yeast Anticancer Drug Screen. Data for the wt2 strain (AID 169);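 further: 0% = growth of vehicle-treated yeast cultures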; details: S. cerevisiae wt2 strain growth inhibition, stronger effect = higher value
In short: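 Steps: yeast strain treated with compound; growth recorded; inhibition calculated relative to cultures given vehicle alone.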

[12] = NCI Yeast Anticancer Drug Screen. Data for the mlh1 strain (AID 171);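 further: 0% = growth of vehicle-treated control cultures of the same strain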; details: S. cerevisiae mlh1 strain growth inhibition, stronger effect = higher value
In short: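 Yeast screen: mutant strain plus compound, growth scored against vehicle control wells.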

[13] = NCI Yeast Anticancer Drug Screen. Data for the sgs1 strain (AID 173);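 further: 0% = growth of vehicle-only control cultures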; details: S. cerevisiae sgs1 mutant, stronger effect = higher value
In short: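 Inhibition of yeast growth served as the measure. The mutant strain was treated with each compound, and growth was normalised to cultures receiving vehicle alone.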

[14] = NCI Yeast Anticancer Drug Screen. Data for the mlh1 rad18 strain (AID 175); details: S. cerevisiae mlh1 rad18 strain growth inhibition, stronger effect = higher value
In short: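 Compound-treated yeast growth, normalised to vehicle controls. Strain bears defined DNA repair mutations.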

[15] = NCI Yeast Anticancer Drug Screen. Data for the rad18 strain (AID 177); details: S. cerevisiae rad18 mutant growth inhibition, stronger effect = higher value
In short: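 Inhibition values reflect reduced yeast growth compared with vehicle-treated controls, using a strain engineered with a DNA damage repair defect.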

[16] = at 5.0 µM (retest, dose inferred, filed as 0.5)
[17] = at 50.0 µM (retest, dose inferred, filed as 5.0)

Measured: growth inhibition

CCOc1ccc(N)c(S)c1
inactive: [1]; at 1.2 µM 1% | [1]; at 3.7 µM 3% | [1]; at 11.0 µM 10% | [2]; at 1.2 µM 0% | [2]; at 3.7 µM 4% | [2]; at 11.0 µM 7% | [2]; at 33.0 µM 38% | [3]; at 1.2 µM 0% | [3]; at 3.7 µM -1% | [3]; at 11.0 µM 6% | [4]; at 1.2 µM 1% | [4]; at 3.7 µM -45% | [4]; [16] 0% | [4]; at 11.0 µM 34% | [5]; at 1.2 µM 0% | [5]; at 3.7 µM 4% | [5]; [16] -1% | [5]; at 11.0 µM 17% | [5]; at 33.0 µM 68% | [6]; at 1.2 µM -2% | [6]; at 3.7 µM -7% | [6]; at 11.0 µM 1% | [6]; at 33.0 µM 54% | [7]; [16] 9% | [8]; at 1.2 µM 0% | [8]; at 3.7 µM -6% | [8]; at 11.0 µM -4% | [8]; at 33.0 µM 4% | [9]; [16] 9% | [10]; at 1.2 µM 0% | [10]; at 3.7 µM 4% | [10]; [16] 1% | [10]; at 11.0 µM 23% | [10]; [17] 27% | [11]; at 1.2 µM -1% | [11]; at 3.7 µM 8% | [11]; at 11.0 µM 3% | [12]; at 1.2 µM 0% | [12]; at 3.7 µM 3% | [12]; at 11.0 µM 10% | [13]; at 1.2 µM -3% | [13]; at 3.7 µM 0% | [13]; at 11.0 µM 18% | [14]; [16] 2% | [15]; at 1.2 µM 1% | [15]; at 3.7 µM 0% | [15]; at 11.0 µM 9%
active: [1]; at 33.0 µM 79% | [1]; at 100.0 µM 97% | [2]; at 100.0 µM 97% | [3]; at 33.0 µM 71% | [3]; at 100.0 µM 98% | [4]; at 33.0 µM 88% | [4]; [17] 98% | [4]; at 50.0 µM 93.6% | [4]; at 100.0 µM 97% | [5]; [17] 96% | [5]; at 50.0 µM 91.3% | [5]; at 100.0 µM 98% | [6]; at 100.0 µM 98% | [7]; [17] 97% | [7]; at 50.0 µM 98.2% | [8]; at 100.0 µM 91% | [9]; [17] 98% | [9]; at 50.0 µM 97% | [10]; at 33.0 µM 97% | [10]; at 50.0 µM 98% | [10]; at 100.0 µM 96% | [11]; at 33.0 µM 86% | [11]; at 100.0 µM 97% | [12]; at 33.0 µM 82% | [12]; at 100.0 µM 98% | [13]; at 33.0 µM 97% | [13]; at 100.0 µM 96% | [14]; [17] 98% | [14]; at 50.0 µM 92% | [15]; at 33.0 µM 85% | [15]; at 100.0 µM 95%

O=C1CSC(c2ccccc2)N1c1ccc(-c2ccc(-n3c(-c4ccccc4)nc4ccccc4c3=O)cc2)cc1 (stereo unspecified)
active: [7]; at 50.0 µM 91.1% | [10]; [17] 77% | [10]; at 50.0 µM 82.3% | [14]; [17] 83% | [14]; at 50.0 µM 82.7%
inactive: [1]; at 1.2 µM 0% | [1]; at 3.7 µM 1% | [1]; at 11.0 µM 3% | [1]; at 33.0 µM 6% | [1]; at 100.0 µM 38% | [2]; at 1.2 µM -2% | [2]; at 3.7 µM 0% | [2]; at 11.0 µM -2% | [2]; at 33.0 µM -19% | [2]; at 100.0 µM -7% | [3]; at 1.2 µM 0% | [3]; at 3.7 µM 1% | [3]; at 11.0 µM 0% | [3]; at 33.0 µM 22% | [3]; at 100.0 µM 64% | [4]; at 1.2 µM 0% | [4]; at 3.7 µM 1% | [4]; [16] -2% | [4]; at 11.0 µM 2% | [4]; at 33.0 µM 13% | [4]; [17] 44% | [4]; at 50.0 µM 57.1% | [4]; at 100.0 µM 43% | [5]; at 1.2 µM 0% | [5]; at 3.7 µM -1% | [5]; [16] -1% | [5]; at 11.0 µM 2% | [5]; at 33.0 µM 4% | [5]; [17] 27% | [5]; at 50.0 µM 30.7% | [5]; at 100.0 µM 40% | [6]; at 1.2 µM 1% | [6]; at 3.7 µM 7% | [6]; at 11.0 µM 14% | [6]; at 33.0 µM 36% | [6]; at 100.0 µM 44% | [7]; [16] 6% | [7]; [17] 45% | [8]; at 1.2 µM 5% | [8]; at 3.7 µM 3% | [8]; at 11.0 µM 6% | [8]; at 33.0 µM 6% | [8]; at 100.0 µM 10% | [9]; [16] 40% | [9]; [17] -1% | [9]; at 50.0 µM 36% | [10]; at 1.2 µM 2% | [10]; at 3.7 µM 5% | [10]; [16] 3% | [10]; at 11.0 µM 12% | [10]; at 33.0 µM 23% | [10]; at 100.0 µM 59% | [11]; at 1.2 µM 0% | [11]; at 3.7 µM -3% | [11]; at 11.0 µM -2% | [11]; at 33.0 µM 7% | [11]; at 100.0 µM 28% | [12]; at 1.2 µM -1% | [12]; at 3.7 µM -2% | [12]; at 11.0 µM -1% | [12]; at 33.0 µM 14% | [12]; at 100.0 µM 54% | [13]; at 1.2 µM 1% | [13]; at 3.7 µM 1% | [13]; at 11.0 µM 6% | [13]; at 33.0 µM 23% | [13]; at 100.0 µM 46% | [14]; [16] -20% | [15]; at 1.2 µM -1% | [15]; at 3.7 µM 2% | [15]; at 11.0 µM 8% | [15]; at 33.0 µM 15% | [15]; at 100.0 µM 20%

Source: PubChem BioAssay (NCI)
